Measured values: PubChem BioAssay (NCI)
The panel holds about 83,000 compounds, 20% with a hit somewhere; the sample as a whole holds those more often.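 96-well plates, one dose, 48 hours. Percent growth reported; active if below 10.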 Unmarked numbers belong to inactive results. The source made the active and inactive calls.

Columns and labels:
Assay in all cases: NCI-60 one-dose screen, 48 h (100 = growth as untreated, 0 = no growth, -100 = all killed)
Details in all cases: 10 µM unless noted
[1] = system: SR leukemia
[2] = system: RPMI-8226 leukemia
[3] = system: OVCAR-8 ovarian
[4] = system: OVCAR-5 ovarian
[5] = system: OVCAR-4 ovarian
[6] = system: SK-OV-3 ovarian
[7] = system: IGROV1 ovarian
[8] = system: OVCAR-3 ovarian
[9] = system: HS 578T breast
[10] = system: NCI/ADR-RES ovarian
[11] = system: T-47D breast
[12] = system: BT-549 breast
[13] = system: MDA-MB-435 melanoma
[14] = system: SW-620 colon
[15] = system: MCF7 breast
[16] = system: HCT-116 colon
[17] = system: HCC-2998 colon
[18] = system: KM12 colon

SMILES	growth [1]	growth [2]	growth [3]	growth [4]	growth [5]	growth [6]	growth [7]	growth [8]	growth [9]	growth [10]	growth [11]	growth [12]	growth [13]	growth [14]	growth [15]	growth [16]	growth [17]	growth [18]
CC(C)c1ccc(C(=O)Nc2sc3c(c2C(N)=O)CCC(=O)C3)cc1	0.332% (active)	-37.1% (active)	11%	8.42% (active)	-85.4% (active)	25.8%	9.75% (active)	-35.7% (active)	-4.09% (active)	1.35% (active)	-15.8% (active)	-21.9% (active)	-11% (active)	-43.4% (active)	5.13% (active)	-41.1% (active)	14.9%	1.39% (active)
O=C(Cn1cc(CSc2nc3ccccc3o2)nn1)Nc1ccc(F)cc1F	109%	114%	103%	110%	108%	124%	114%	119%	107%	101%	116%	113%	114%	112%		109%	111%	116%
O=C(COc1ccc(-c2nc3cc(Cl)c(Cl)cc3[nH]2)cc1)N=Nc1c(O)[nH]c2ccc(Cl)cc12	31.1%	56%	37%	95.6%	64.2%	84.5%	79.9%	75.1%	67.5%	95.8%	56.8%	76.7%	83.5%	56.1%		54.4%	95.1%	64.5%
N=C(N)c1ccc(-c2ccc(-c3ccc(Cl)cc3Cl)s2)cc1	4.31% (active)	-24.4% (active)	-21.3% (active)	38.6%	-16.2% (active)	88%	-37.5% (active)	-16.4% (active)	71.6%		47.2%	100%	-2.28% (active)	-52.1% (active)	-65.4% (active)	-60.1% (active)	-65.9% (active)	-87.3% (active)
CC(C)c1ccc(Cc2cnc(NC(=O)c3cc(Br)cs3)s2)cc1	16.8%	22.6%	35.5%	53.7%	54.3%	28.6%	38%	15.6%	19.8%		30.3%	42.8%	-66.9% (active)	28.3%	11.7%	26.1%	64%	20.7%
Nc1c(C(=O)Nc2ccncc2)sc2nc3c(cc12)C(O)CCC3 (centres undefined)	84.1%	89.3%	98.7%	97.2%	114%	98%	103%	119%	118%	105%	74.3%	113%	101%	99.7%		83.4%	96.7%	109%
COC1=CC(c2ccc[nH]2)=N/C1=C\c1[nH]c(C)c(C)c1CCC(=O)OCc1ccccc1	-47.1% (active)	-51.1% (active)	-11.3% (active)	7.87% (active)	9.61% (active)	29.5%	0.242% (active)	-73.8% (active)	-9.2% (active)	-0.591% (active)	2.57% (active)	-28.7% (active)	-39% (active)	-14.8% (active)		-76% (active)	6.09% (active)	-20.9% (active)
CCOC(=O)C1=C(c2ccccc2)N=C2SC=C(c3ccc(Cl)cc3)N2C1c1ccc(Cl)cc1 (centres undefined)	75.7%	65.9%	78.6%	96.9%	48.7%	86.5%	72.3%	65.8%	85.2%		52.4%	87.5%	93.2%	81.8%	69.5%	63%	86.2%	
O=C(/C=C/c1cccc(Cl)c1)c1cccc(OCCCOc2cccc(C(=O)/C=C/c3cccc(Cl)c3)c2)c1	37.1%	-8.65% (active)	98.2%	113%	102%	107%	92.7%	102%	105%		90.4%	90.2%	102%	90.7%	20.8%	37%	109%	96.8%
CCOC(=O)c1c2c(n3cccc(F)c13)C(=O)c1ncccc1C2=O	20.5%	37.5%	19.3%	44.3%	24.4%	-4.82% (active)	34.4%	-11.1% (active)	31.5%		54.5%	21.7%	13.1%	-7.69% (active)	-23.1% (active)	-10.7% (active)	25%	19%
C#CCOc1cccc(Nc2ncnc3ccc(NC(=O)C=C)cc23)c1	21.1%	35.7%	32.4%	52.6%	59.3%	-3.78% (active)	-6.06% (active)	19.2%	42.4%		39%	19.5%	43.8%	55.9%	47.6%	32.8%	84.6%	60.4%
NC(=O)CSc1oc(-c2ccccc2)nc1S(=O)(=O)c1ccc(Br)cc1	79.3%	81.1%	49.4%	109%	45.4%	88.3%	93%	62.5%	56.1%	86.4%	57.8%	62.1%	81%	94.4%		50.6%	93.3%	89%
CSc1oc(C)nc1[P+](c1ccccc1)(c1ccccc1)c1ccccc1	30.6%	6.31% (active)	60.1%	83.1%	34.6%	57.7%	60.6%	36.9%	55%		8.57% (active)	43.4%	41%	65.1%	23.5%	33.4%	42.8%	23%
CCC(C(=O)[C@@H](C)[C@@H](O)[C@H](C)[C@@H]1O[C@@H]([C@@H](CC)C(=O)ONC(=O)c2ccccc2)CC[C@@H]1C)[C@H]1O[C@]2(C=CC(=O)[C@]3(CC[C@@](C)([C@H]4CC[C@](O)(CC)[C@H](C)O4)O3)O2)[C@H](C)C[C@@H]1C (some centres undefined)	-22.5% (active)	7.88% (active)	12.2%	-4.48% (active)	35.6%	95.2%	-76.2% (active)	-71.1% (active)	-2.36% (active)		21.4%	6.21% (active)	20.8%	19.7%	3.51% (active)	-36.9% (active)	20.7%	16.2%
COC(=O)[C@]12CCC(C)(C)C[C@H]1[C@H]1/C(=N/OCCc3nn[nH]n3)C[C@@H]3[C@@]4(C)CC[C@H](OC(C)=O)C(C)(C)[C@@H]4CC[C@@]3(C)[C@]1(C)CC2	31.8%	22.6%	29.7%	74.4%	25.3%	58.7%	30.9%	31.8%	48.3%	30.1%	26%	34.9%	31.4%	41.9%		24.7%	54.7%	36.5%
N#Cc1ccc2c(c1)C(=O)c1c-2n(CCCN)c(=O)c2cc([N+](=O)[O-])ccc12	-52% (active)	-45.5% (active)	-71.6% (active)	16.6%	-82% (active)	-100% (active)	-95.6% (active)	-96.4% (active)	-77.7% (active)		-78.6% (active)	-100% (active)	-86.3% (active)	-100% (active)	-74.8% (active)	-100% (active)	-100% (active)	-98% (active)
COc1cc(C2c3cc(OC(C)=O)c(OC)cc3CC3C(=O)OCC32)ccc1OC(C)=O (centres undefined)	108%	93.1%	111%	93.9%	99.2%	111%	111%	121%	123%		103%	99.6%	118%	101%	101%	98.2%	104%	117%
